MMP-13 inhibitor – blocks human MMP13 activity. inhibition, % at 4 µM. MMP-13 fTHP FRET cleavage, Mca fluorescence. hit rate 0.07% among 65,000. P45452. AID 570;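 active means inhibition above the mean of compound-free control plate wells plus 3 SD, cut at about 14% in these data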
M1 antag – antagonists of rat M1 muscarinic receptor | P08482 | CHO-M1 cells, Fluo-4 calcium, ACh EC80 antagonist mode; hits give low values | B-score at 10 µM | hit rate 3.4% among 64,000 | AID 628;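 active means calcium fluorescence response, raw or row-and-column corrected B-score, differing from the plate sample mean either way at a set confidence level, mostly lower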
Cdc25B block – inhibitors of human Cdc25B phosphatase; hit rate 0.1% among 65,000; P30305; recombinant Cdc25B, OMFP fluorescence Ex485/Em525; inhibition, %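 (compounds tested at 10 µM final in the well)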; in the data active means inhibition above about 50%
Hsp90 inh – displaces geldanamycin probe from tumor Hsp90; hit rate 0.35% among 64,000; P07900; AID 429; NCI-N417 lysate Hsp90, Cy3B-geldanamycin FP displacement; inhibition, % at 30 µM;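 active means inhibition above 50%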
DUSP1 inh – human dual specificity phosphatase 1 inhibition | hit rate 0.15% among 65,000 | inhibition, %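 (compounds tested at a single concentration somewhere between 10 and 100 µM)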 | AID 374 | recombinant MKP-1, OMFP hydrolysis fluorescence;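 active means inhibition above about 50%, limit read from the data; inconclusive means inhibition over screen mean plus 3 SD, below that limit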
Target sequence (P28562 whole entry, looked up): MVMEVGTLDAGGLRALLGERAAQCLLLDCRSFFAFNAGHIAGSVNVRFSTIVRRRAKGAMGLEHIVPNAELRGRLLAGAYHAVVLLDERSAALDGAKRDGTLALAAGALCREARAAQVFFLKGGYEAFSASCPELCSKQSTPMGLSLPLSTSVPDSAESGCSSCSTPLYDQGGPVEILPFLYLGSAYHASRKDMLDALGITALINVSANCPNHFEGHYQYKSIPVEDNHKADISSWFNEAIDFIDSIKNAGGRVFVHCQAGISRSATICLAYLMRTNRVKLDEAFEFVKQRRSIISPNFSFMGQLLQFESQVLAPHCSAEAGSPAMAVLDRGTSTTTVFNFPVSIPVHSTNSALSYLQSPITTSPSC
M1 agonist – activates the M1 muscarinic receptor; CHO-M1 cells, Fluo-4 calcium fluorescence, agonist mode; hits give high values; B-score at 10 µM; hit rate 3% among 64,000; AID 626;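 active means fluorescence rise, raw or as B-score row- and column-corrected plate score, outside the 99.7% band of its plate's samples, either direction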
M1 ag confirm – rat M1 muscarinic agonism, confirmation; fluorescence change (max-min) at 10 µM; CHO-M1 cells, Fluo-4 calcium fluorescence, agonist mode; actives lie on both sides; shares compounds with M1 agonist; hit rate 19% among 1,700;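 active means fluorescence change differs from the solvent-only DMSO control mean at a set confidence level in both duplicate runs; inconclusive means differs from solvent-only control mean in just one of two runs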;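 further: an EC20 dose of acetylcholine follows compound addition during the same imaging run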
M4 agonist ctr – counter-screen for M1 agonists: activity at rat M4 receptor; shares compounds with M1 agonist; CHO M4/Gqi5 cells, Fluo-4 calcium fluorescence, agonist mode; actives lie on both sides; fluorescence change (max-min) at 10 µM; hit rate 9% among 1,700; AID 1741;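 active means fluorescence change differing from the plate's solvent-only control wells at 99.7% confidence in both duplicates, whether higher or lower; inconclusive means differs from solvent controls in only one of two duplicates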
Of the large screens only hits and unclear results are named; the others gave an inactive call (follow-up assays come after a bar, where shown). Only some compounds are listed: those with a hit (about 6.1% of all), similar ones and a draw of the others.

COCCn1c(C)cc(C(=O)COC(=O)CCN2C(=O)c3ccccc3C2=O)c1C	none
CCOC(=O)c1c(NC(=O)c2nn(CC)cc2Br)c(C#N)cn1-c1ccccc1	M1 agonist 3.1 | M1 ag confirm inactive | M4 agonist ctr inactive
CC(=O)c1cc(F)c(N2CCN(CCC#N)CC2)cc1C	none (no result: MMP-13 inhibitor, Hsp90 inh)
O=C(O)CCN1C(=O)c2ccccc2C1=O	none
Cc1nnc(SCC(=O)Nc2ccccc2N2CCOCC2)s1	none
COCCCN(Cc1ccccn1)S(=O)(=O)Cc1ccccc1	none
CCCc1nc(SCC(=O)N2CCCc3ccccc32)c2c(=O)n(C)c(=O)n(C)c2n1	M1 antag -1.4, M1 agonist 2.9 | M1 ag confirm inconclusive | M4 agonist ctr inactive
Cc1cc(C)c2c(n1)nn1c(N3CCN(Cc4ccccc4)CC3)cc(C)nc21	none
CCCn1c(SCCc2ccccc2)nc2c1c(=O)[nH]c(=O)n2C	M1 agonist 4.7 | M1 ag confirm inconclusive | M4 agonist ctr inactive
C=CCn1c(=O)c2ccccc2n2c(SCc3nc(N)nc(Nc4ccccc4C)n3)nnc12	M1 agonist 4 | M1 ag confirm inconclusive | M4 agonist ctr inactive
COc1ccc(S(=O)(=O)NCCOc2ccccc2)cc1OC	M1 agonist 2.3 | M1 ag confirm inactive | M4 agonist ctr inactive
COc1ccc(F)cc1CN1CCN(c2cc(C)nc3c4c(C)cc(C)nc4nn23)CC1	M1 agonist 3.5 | M1 ag confirm inconclusive | M4 agonist ctr inactive
COc1ccc(N(CC(=O)O)S(=O)(=O)c2ccc(OC)c(OC)c2)cc1	none (no result: MMP-13 inhibitor)
COCCCn1c(=NC(=O)c2ccncc2)c(C#N)cc2c(=O)n3cccc(C)c3nc21	M1 agonist 129 | M1 ag confirm 469 | M4 agonist ctr 363
Cc1ccc(N2C(=O)[C@@H]3[C@H](C2=O)C2CCCN2[C@@H]3C(=O)c2ccccc2)cc1 (some centres not stated)	none
NCCCC(N)(C(=O)O)C(F)F (configuration not stated)	none (no result: MMP-13 inhibitor, M1 antag, Cdc25B block, DUSP1 inh, M1 agonist)
COc1ccc(Cl)cc1S(=O)(=O)N1CCN(Cc2ccc3c(c2)OCO3)CC1	none
CC1CCOC2(O1)C(=O)N(CN1CCN(c3ccccc3F)CC1)c1ccccc12 (configuration not stated)	none
CC(=O)c1ccc(N2C(=O)C3C(C2=O)C(C(=O)c2ccc(Cl)cc2)N2CCCC32)cc1 (configuration not stated)	M1 agonist 29 | M1 ag confirm 334 | M4 agonist ctr 470
O=C(NC1CCCCC1)c1ccc(Cn2cc(Br)cn2)o1	none
CCc1nc(Sc2nc(C)cc(C)n2)c2oc3ccccc3c2n1	none
c1ccc2c(c1)nc(N1CCOCC1)c1nnnn12	M1 agonist 6.4 | M1 ag confirm inactive | M4 agonist ctr inactive
CCCCCCOC(=O)C(C#N)c1nc2ccccc2nc1N1CCCCC1 (configuration not stated)	M1 agonist 9.9 | M1 ag confirm inconclusive | M4 agonist ctr inactive
Cc1cccn2c(=O)c3cc(C#N)c(=NC(=O)c4ccncc4)n(CCCOC(C)C)c3nc12	M1 agonist 83 | M1 ag confirm 587 | M4 agonist ctr 511
c1ccc(-c2nc(NCC3CCCO3)c3ccccc3n2)nc1 (configuration not stated)	none
Cc1nnc(SCCCn2c(N3CCN(c4ccccc4)CC3)nc3c2c(=O)[nH]c(=O)n3C)s1	M1 antag -2.1, M1 agonist 11 | M1 ag confirm inactive | M4 agonist ctr inconclusive
N#Cc1c(-c2cccs2)cc(-c2ccccn2)nc1N	none (no result: M1 antag, M1 agonist)
O=C(NCCCc1ccccc1)c1cnc2n(c1=O)CCS2	none
Cc1nc2cccc(C(=O)NCc3ccccc3)c2o1	none
Cc1ccc2[nH]c3c(NCc4ccco4)ncnc3c2c1	M1 agonist 8.5 | M1 ag confirm inactive | M4 agonist ctr inactive
CCOC(=O)c1cn(-c2ccccc2)nc1-c1ccncc1	M1 agonist 2.2 | M1 ag confirm inconclusive | M4 agonist ctr inconclusive
CCn1c(N2CCC(Cc3ccccc3)CC2)nc2c1c(=O)[nH]c(=O)n2C	M1 agonist 5.4 | M1 ag confirm inconclusive | M4 agonist ctr inactive
CS(=O)(=O)N1CCN(C(=O)c2cc(-c3ccncc3)nc3ccc(Cl)cc23)CC1	none
CCc1cccc2c(C#N)cn(CCOc3ccccc3OC)c12	none
Cn1c(C(=O)Nc2ccc3c(c2)OCCO3)cc2c(=O)n(C)c3ccccc3c21	M1 agonist 4.6 | M1 ag confirm inactive | M4 agonist ctr inactive
CC1CCc2cccc3c2N1c1cc(C#N)c(C#N)cc1O3 (configuration not stated)	M1 agonist 11 | M1 ag confirm inconclusive | M4 agonist ctr inactive
CCOC(=O)CC1=C(C(=O)OCC)C(c2ccc(OC)cc2OC)C(C#N)=C(N)O1 (configuration not stated)	M1 agonist 7 | M1 ag confirm inactive | M4 agonist ctr inactive
CCOC(=O)N1CCC(NC(=O)C2CCN(S(=O)(=O)c3c(C)noc3C)CC2)CC1	none
CCC(NC(=O)Nc1nccs1)(C(F)(F)F)C(F)(F)F	none
COc1ccc(S(=O)(=O)N(Cc2ccccc2)Cc2nc(-c3ccccc3)no2)cc1	M1 agonist 23 | M1 ag confirm inactive | M4 agonist ctr inactive
CCN(CC)S(=O)(=O)c1ccc2oc(C(=O)NCC3COc4ccccc4O3)c(C)c2c1 (configuration not stated)	none (no result: Hsp90 inh)
O=C(Cc1cc(=O)[nH]c(=O)[nH]1)N1CCC(Cc2ccccc2)CC1	none
COc1ccc(-c2nn3c(-c4ccco4)nnc3s2)cc1OC	none
CCn1c(=O)cc(OCC(=O)Nc2ccccc2C#N)c2ccccc21	M1 agonist 2.2 | M1 ag confirm inconclusive | M4 agonist ctr inactive
O=C(OCC(=O)N1CCOCC1)C(c1ccccc1)c1ccccc1	none
Cc1ccc(S(=O)(=O)NC2=NCN(Cc3ccccc3)CN2)cc1	none
CCCCCCOC(=O)C(C#N)c1nc2ccccc2nc1N1CCN(C)CC1 (configuration not stated)	M1 antag 1.9, M1 agonist 5.1 | M1 ag confirm inactive | M4 agonist ctr inconclusive
COC(=O)c1c(NC(=O)c2ccoc2C)sc2c1CCC2	M1 agonist 2.2 | M1 ag confirm inactive | M4 agonist ctr inactive
CCOC(=O)N1CCN(C(=O)c2cc(-c3ccc(OCC)cc3)nc3ccccc23)CC1	M1 agonist 8.7 | M1 ag confirm inconclusive | M4 agonist ctr inactive
CCc1c(C)nc2ncnn2c1NCCc1ccc(OC)cc1	M1 antag -2.8, M1 agonist 4.8 | M1 ag confirm inactive | M4 agonist ctr inconclusive
Cn1c(SCC(=O)NC(C)(C)C)nnc1-c1ccc(C(C)(C)C)cc1	none
CCN(CC)C(=O)CC(c1ccc(F)cc1)c1ccco1 (configuration not stated)	none
C=Cn1c(N2CCOCC2)nc2c1c(=O)[nH]c(=O)n2C	none
CCCCOC(=O)CCc1nc2ccccc2[nH]1	M1 agonist 3.6 | M1 ag confirm inactive | M4 agonist ctr inactive

Screens from PubChem.
